Results: PubChem BioAssay AID1159580 (chemical genetic matrix, 2015)
About 2,000 (36%) of roughly 5,500 compounds were called active. Roughly 18% stayed inconclusive and do not appear here. Cut-off read from the data, not from the text of the source: active = normalized growth mostly below about 0.91 (no sharp cut-off); inconclusive = no clear call, values can overlap the other calls; inactive = mostly above about 0.92. Some of the results follow.

Assay: chemical genetic growth profiling, strain panel (AID 1159580);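 note: tested at 20 µM; growth read once vehicle control cultures reached saturation at 30 °C; 1 = growth at the plate median or of vehicle wells; lower values mean less growth of the strain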
Details: S. cerevisiae deletion strains, growth OD

Measured: normalized growth

O=C(O)CSCc1ccccc1
inactive: locus YAL013W, strain DEP1, stronger effect = lower value 1.01 | locus YBR229C, strain ROT2, stronger effect = lower value 1 | locus YCL061C, strain MRC1, stronger effect = lower value 0.991 | locus YDL101C, strain DUN1, stronger effect = lower value 1.02 | locus YDL134C, strain PPH21, stronger effect = lower value 0.986 | locus YDR150W, strain NUM1, stronger effect = lower value 0.98 | locus YEL061C, strain CIN8, stronger effect = lower value 1.01 | locus YGR078C, strain PAC10, stronger effect = lower value 0.976 | locus YHR030C, strain SLT2, stronger effect = lower value 1.07 | locus YHR087W, strain rtc3, stronger effect = lower value 0.99 | locus YJR043C, strain POL32, stronger effect = lower value 1.03 | locus YJR075W, strain HOC1, stronger effect = lower value 0.971 | locus YLR039C, strain RIC1, stronger effect = lower value 1.07 | locus YLR058C, strain SHM2 (second series), stronger effect = lower value 0.993 | locus YLR085C, strain ARP6, stronger effect = lower value 1.03 | locus YLR262C, strain YPT6, stronger effect = lower value 1.04 | locus YML094W, strain GIM5, stronger effect = lower value 1.03 | locus YMR219W, strain ESC1, stronger effect = lower value 0.997 | locus YMR263W, strain SAP30, stronger effect = lower value 1 | locus YNL128W, strain TEP1, stronger effect = lower value 0.986 | locus YNL153C, strain GIM3, stronger effect = lower value 0.997 | locus YNL298W, strain CLA4 (second series), stronger effect = lower value 1.05 | locus YNL322C, strain KRE1, stronger effect = lower value 0.991 | locus YNR030W, strain Alg12, stronger effect = lower value 1.02 | locus YPL055C, strain LGE1, stronger effect = lower value 0.958 | locus YPL241C, strain CIN2, stronger effect = lower value 1 | locus YPR135W, strain CTF4, stronger effect = lower value 0.976
